Laboratory results published in PubChem BioAssay AID1159580 (chemical genetic matrix, 2015).
“And” between values parts separate entries of the source, which are not always exact repeats. Equal values may be shown once. About 2,000 (36%) of roughly 5,500 compounds were called active. About 18% were inconclusive and are not listed. No stated cut-off is given here; in the data, active means normalized growth mostly below about 0.91 (no sharp cut-off); inconclusive means no clear call, values can overlap the other calls; inactive means mostly above about 0.92. This is one part of the list.

Assay: chemical genetic growth profiling, strain panel (AID 1159580);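 further: tested at 20 µM; growth read once vehicle control cultures reached saturation at 30 °C; 1 = growth at the plate median or of vehicle wells; lower values mean less growth of the strain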
Conditions: S. cerevisiae deletion strains, growth OD
[1] = locus YAL013W, strain DEP1, active compounds read low
[2] = locus YBR229C, strain ROT2, active compounds read low
[3] = locus YDL101C, strain DUN1, active compounds read low
[4] = locus YDL134C, strain PPH21, active compounds read low
[5] = locus YEL061C, strain CIN8, active compounds read low
[6] = locus YHR030C, strain SLT2, active compounds read low
[7] = locus YHR079C, strain IRE1, active compounds read low
[8] = locus YJL095W, strain BCK1, active compounds read low
[9] = locus YJR043C, strain POL32, active compounds read low
[10] = locus YJR066W, strain TOR1, active compounds read low
[11] = locus YLR039C, strain RIC1, active compounds read low
[12] = locus YLR113W, strain HOG1, active compounds read low
[13] = locus YLR262C, strain YPT6, active compounds read low
[14] = locus YNL153C, strain GIM3, active compounds read low
[15] = locus YNL183C, strain NPR1, active compounds read low
[16] = locus YOR231W, strain MKK1, active compounds read low
[17] = locus YPL256C, strain CLN2, active compounds read low

Measured: normalized growth

COc1cc(O)cc(OC)c1OC
inactive: [1] 1.05 | locus YAL021C, strain ccr4, active compounds read low 0.982 | locus YAL026C, strain drs2, active compounds read low 0.974 | locus YAL030W, strain snc1, active compounds read low 0.977 | locus YBL061C, strain skt5, active compounds read low 0.98 | locus YBR009C, strain hhf1, active compounds read low 0.964 | locus YBR021W, strain FUR4, active compounds read low 1.01 | locus YBR023C, strain chs3, active compounds read low 0.999 | locus YBR171W, strain sec66, active compounds read low 0.978 | [2] 1.01 | locus YBR231C, strain swc5, active compounds read low 0.992 | locus YBR279W, strain paf1, active compounds read low 0.992 | locus YCL011C, strain gbp2, active compounds read low 0.969 | locus YCL016C, strain dcc1, active compounds read low 0.997 | locus YCL029C, strain bik1, active compounds read low 1.01 | locus YCL061C, strain MRC1, active compounds read low 0.986 | locus YCL069W, strain vba3, active compounds read low 0.978 | locus YCR088W, strain abp1, active compounds read low 0.987 | locus YDL005C, strain med2, active compounds read low 0.967 | locus YDL035C, strain GPR1, active compounds read low 1.05 | locus YDL040C, strain nat1, active compounds read low 0.989 | locus YDL074C, strain BRE1, active compounds read low 1.04 | [3] 1.02 | [4] 1.01 | locus YDL185W, strain tfp1, active compounds read low 1 | locus YDL192W, strain arf1, active compounds read low 1.03 | locus YDR001C, strain nth1, active compounds read low 0.972 | locus YDR069C, strain doa4, active compounds read low 0.962 | locus YDR101C, strain arx1, active compounds read low 1 | locus YDR137W, strain rgp1, active compounds read low 0.998 | locus YDR159W, strain sac3, active compounds read low 0.925 | locus YDR162C, strain NBP2, active compounds read low 1.06 | locus YDR195W, strain ref2 0.918 | locus YDR297W, strain sur2, active compounds read low 0.986 | locus YDR318W, strain mcm21, active compounds read low 1.01 | locus YDR334W, strain swr1, active compounds read low 0.975 | locus YDR335W, strain msn5, active compounds read low 0.991 | locus YDR388W, active compounds read low 1.01 | locus YDR392W, strain spt3, active compounds read low 0.942 | locus YDR502C, strain sam2, active compounds read low 0.999 | locus YEL003W, strain gim4, active compounds read low 0.987 | locus YEL037C, strain rad23, active compounds read low 0.988 | locus YEL061C, strain CIN8 (second series), active compounds read low 0.961 | [5] 1.02 | locus YER015W, strain faa2, active compounds read low 1 | locus YER016W, strain bim1, active compounds read low 0.995 | locus YER110C, active compounds read low 1 | locus YER111C, strain swi4, active compounds read low 0.967 | locus YER155C, strain BEM2 (second series), active compounds read low 0.97 | locus YER155C, strain BEM2, active compounds read low 1.02 | locus YER167W, strain BCK2, active compounds read low 1.02 | locus YFR010W, strain ubp6, active compounds read low 0.962 | locus YGL078C, strain dbp3, active compounds read low 1.01 | locus YGL086W, strain mad1, active compounds read low 1.01 | locus YGL167C, strain pmr1, active compounds read low 0.954 | locus YGL173C, strain kem1, active compounds read low 0.99 | locus YGL227W, strain vid30, active compounds read low 0.97 | locus YGL240W, strain doc1, active compounds read low 0.945 | locus YGL248W, strain PDE1, active compounds read low 1.04 | locus YGL253W, strain hxk2, active compounds read low 0.995 | locus YGR135W, strain pre9, active compounds read low 1.01 | locus YGR252W, strain gcn5, active compounds read low 1.03 | locus YHR013C, strain ard1, active compounds read low 0.923 | locus YHR027C, strain rpn1, active compounds read low 0.993 | [6] 1.02 and 0.996 | locus YHR079C, strain IRE1 (second series), active compounds read low 0.995 | [7] 0.983 | locus YHR094C, strain hxt1, active compounds read low 0.992 | locus YHR129C, strain ARP1, active compounds read low 1.02 | locus YHR142W, strain chs7, active compounds read low 1.01 | locus YHR200W, strain rpn10, active compounds read low 1.01 | locus YIL066C, strain RNR3, active compounds read low 1.03 | locus YIL073C, strain SPO22, active compounds read low 1.06 | locus YIL125W, strain kgd1, active compounds read low 1.01 | locus YIR030C, strain dcg1, active compounds read low 1 | locus YJL092W, strain hpr5, active compounds read low 0.982 | locus YJL095W, strain BCK1 (second series), active compounds read low 0.996 | [8] 1.05 and 0.999 | locus YJL115W, strain asf1, active compounds read low 0.992 | locus YJL129C, strain trk1, active compounds read low 0.97 | locus YJL134W, strain LCB3, active compounds read low 1.03 | locus YJL154C, strain vps35, active compounds read low 0.983 | locus YJL164C, strain tpk1, active compounds read low 0.971 | locus YJL166W, strain qcr8, active compounds read low 0.993 | locus YJL168C, strain set2, active compounds read low 1.01 | locus YJL187C, strain SWE1 (second series), active compounds read low 1.03 | locus YJL187C, strain SWE1, active compounds read low 0.977 | [9] 1.05 | [10] 0.905 | locus YKL009W, strain mrt4, active compounds read low 1.05 | locus YKL068W, active compounds read low 1.01 | locus YKL085W, strain MDH1 (second series), active compounds read low 1.02 | locus YKL085W, strain MDH1, active compounds read low 1.02 | locus YKL160W, strain elf1, active compounds read low 1 | locus YKR001C, strain vps1, active compounds read low 1.01 | locus YKR026C, strain gcn3, active compounds read low 0.945 | locus YKR091W, strain srl3, active compounds read low 0.968 | locus YLL001W, strain dnm1, active compounds read low 0.994 | locus YLL026W, active compounds read low 0.998 | locus YLL041C, strain sdh2, active compounds read low 1 | locus YLR027C, strain aat2, active compounds read low 0.986 | [11] 1.11 | locus YLR058C, strain SHM2, active compounds read low 1.03 | locus YLR102C, strain apc9, active compounds read low 0.99 | [12] 1.04 | locus YLR221C, strain rsa3, active compounds read low 0.97 | locus YLR258W, strain gsy2, active compounds read low 0.996 | locus YLR262C, strain YPT6 (second series), active compounds read low 0.992 | [13] 1.15 | locus YLR268W, strain sec22, active compounds read low 1.03 | locus YLR320W, strain mms22, active compounds read low 0.984 | locus YLR342W, strain FKS1 (second series), active compounds read low 1.04 | locus YLR342W, strain FKS1, active compounds read low 0.957 | locus YLR357W, strain rsc2, active compounds read low 0.948 | locus YLR370C, strain arc18, active compounds read low 0.955 | locus YLR371W, strain rom2, active compounds read low 1 | locus YLR384C, strain iki3, active compounds read low 0.937 | locus YLR418C, strain cdc73, active compounds read low 1.01 | locus YML016C, strain PPZ1, active compounds read low 1.02 | locus YML032C, strain rad52, active compounds read low 1.01 | locus YML120C, strain ndi1, active compounds read low 0.97 | locus YML124C, strain tub3, active compounds read low 1.01 | locus YMR058W, strain fet3, active compounds read low 0.97 | locus YMR078C, strain ctf18, active compounds read low 1 | locus YMR125W, strain sto1, active compounds read low 0.984 | locus YMR129W, active compounds read low 0.962 | locus YMR205C, strain PFK2, active compounds read low 0.95 | locus YMR223W, strain ubp8, active compounds read low 0.993 | locus YMR231W, strain pep5, active compounds read low 0.994 | locus YMR307W, strain GAS1, active compounds read low 1.08 | locus YNL067W, strain RPL9B, active compounds read low 1.03 | locus YNL071W, strain lat1, active compounds read low 0.994 | locus YNL128W, strain TEP1, active compounds read low 1.07 | [14] 1.01 | [15] 0.928 | locus YNL209W, strain ssb2, active compounds read low 0.983 | locus YNL233W, strain BNI4, active compounds read low 1.03 | locus YNL248C, strain rpa49, active compounds read low 1 | locus YNL250W, strain rad50, active compounds read low 1.03 | locus YNL271C, strain bni1, active compounds read low 1.01 | locus YNL298W, strain CLA4, active compounds read low 1 | locus YNL307C, strain MCK1, active compounds read low 0.996 | locus YNL322C, strain KRE1 (second series), active compounds read low 0.964 | locus YNR049C, strain mso1, active compounds read low 0.986 | locus YNR052C, strain pop2, active compounds read low 0.996 | locus YOL006C, strain TOP1, active compounds read low 1.22 | locus YOL012C, strain htz1 1.19 | locus YOL147C, strain pex11, active compounds read low 1 | locus YOR001W, strain rrp6, active compounds read low 1.01 | locus YOR061W, strain CKA2, active compounds read low 1.04 | locus YOR069W, strain VPS5, active compounds read low 1.01 | locus YOR070C, strain gyp1, active compounds read low 0.993 | locus YOR080W, strain dia2, active compounds read low 0.977 | locus YOR083W, strain WHI5, active compounds read low 1 | locus YOR106W, strain vam3, active compounds read low 1 | locus YOR136W, strain idh2, active compounds read low 1.01 | locus YOR144C, strain elg1, active compounds read low 1 | locus YOR184W, strain ser1, active compounds read low 1.05 | [16] 1 | locus YOR265W, strain rbl2, active compounds read low 0.96 | locus YOR270C, strain vph1, active compounds read low 0.986 | locus YOR290C, strain snf2, active compounds read low 0.921 | locus YOR316C, strain cot1, active compounds read low 0.993 | locus YPL051W, strain arl3, active compounds read low 1.01 | locus YPL078C, strain atp4, active compounds read low 0.988 | locus YPL106C, strain sse1, active compounds read low 0.944 | locus YPL240C, strain hsp82, active compounds read low 0.981 | [17] 0.978 | locus YPR119W, strain clb2, active compounds read low 1 | locus YPR141C, strain kar3, active compounds read low 1.01 | locus YPR163C, strain tif3, active compounds read low 1 | locus YPR167C, strain met16, active compounds read low 1.01 | strain wtn01, active compounds read low 1.02

COc1cc(OC)cc(N2C(=O)C=CC2=O)c1
active: [1] 0.0543 | [2] 0.0573 | [3] 0.0709 | [4] 0.0477 | locus YDR150W, strain NUM1, active compounds read low 0.05 | [5] 0.0533 | locus YGR052W, strain FMP48, active compounds read low 0.129 | locus YGR078C, strain PAC10, active compounds read low 0.802 | [6] 0.0734 and 0.115 | [7] 0.231 | locus YHR082C, strain KSP1, active compounds read low 0.112 | locus YHR087W, strain rtc3, active compounds read low 0.0623 | [8] 0.127 | [9] 0.0486 | [10] 0.113 | locus YJR075W, strain HOC1, active compounds read low 0.0671 | locus YKL171W, strain NNK1, active compounds read low 0.0984 | locus YKL203C, strain TOR2, active compounds read low 0.107 | [11] 0.0602 | locus YLR058C, strain SHM2 (second series), active compounds read low 0.0529 | locus YLR085C, strain ARP6, active compounds read low 0.0621 | [12] 0.184 | [13] 0.0582 | locus YML094W, strain GIM5, active compounds read low 0.0622 | locus YMR219W, strain ESC1, active compounds read low 0.0491 | locus YMR263W, strain SAP30, active compounds read low 0.0514 | [14] 0.0557 | [15] 0.131 | locus YNL207W, strain RIO2, active compounds read low 0.0908 | locus YNL298W, strain CLA4 (second series), active compounds read low 0.0613 | locus YNL322C, strain KRE1, active compounds read low 0.0499 | locus YNR030W, strain Alg12, active compounds read low 0.0629 | locus YOR119C, strain RIO1, active compounds read low 0.121 | [16] 0.185 | locus YPL055C, strain LGE1, active compounds read low 0.07 | locus YPL241C, strain CIN2, active compounds read low 0.0792 | [17] 0.146 | locus YPR135W, strain CTF4, active compounds read low 0.18
